Only some compounds are listed: those with a hit (about 7.9% of all), similar ones and a draw of the others.
Lassa entry inh – blocks Lassa virus binding to or entry into cells | Lassa virus pseudotype entry inhibition, cell reporter | Potency, µM (highest dose often 37.9 µM), without a hit: at the highest dose activity change, negative = inhibition, actives largely listed as inhibitors | actives 1.2% (n = 300,000); calls by dose curve; tested in HEK293 cells; further: potency means the concentration at half of the fitted maximal effect; nearly all actives have a fitted effect of over 50% in size
HCV inhibitor – HCV inhibition; Huh7.5.1 HCVcc-Cre infection, luciferase reporter, 44 h; actives 3.4% (n = 340,000); AID 651820; Potency, µM (series often up to 41.8 µM), for the others: at the highest dose activity change, negative = inhibition, actives largely listed as inhibitors; active means well fitted inhibition curve with a large enough effect; inconclusive means small, poorly fitted or top-dose-only effect, or another doubt; inactive means no such curve, though single readings can be large or run the other way; further: potency means the concentration at half of the fitted maximal effect
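1,000 cells/well; 4 h culture; + compound; + HCVcc-Cre (~0.5 moi); 44 h; luciferase substrate, RT 15 min; read 15 sec.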
HCMV antiviral – blocks human cytomegalovirus replication; HFF cells, HCMV-luciferase reporter, 72 h; stronger effect = lower value; activity change, negative = inhibition, % at 57.5 µM; actives 4.5% (n = 410,000); AID 1259415; in the data active means activity change below about -60%; inconclusive means no clear call, values can overlap the other calls; inactive means above about -39%
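Luciferase read-out from HCMV-luciferase-infected HFFs (MOI 1 PFU/cell) 72 h post infection at 37C; compounds added after 16 h cell attachment; activity normalized between buffer-only basal and Salinomycin (10uM) inhibitor controls.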
FMDV inh – foot and mouth disease virus antiviral activity; FMDV antiviral cell-based qHTS; Potency, µM (series often up to 57.9 µM), without a hit: at the top dose activity change, negative = inhibition, hits mostly inhibitors; actives 1.2% (n = 410,000); AID 1159524; calls by dose curve; tested in HEK293T cells; further: read-out not given here; potency means the concentration at half of the fitted maximal effect; nearly all actives have a fitted effect of over 45% in size
Marburg entry inh – Marburg virus entry inhibition. Marburg virus pseudotyped entry inhibition, cell reporter. Potency, µM (top dose mostly 37.8 µM), without a hit: at the highest dose activity change, negative = inhibition, usual class: inhibitors. actives 1.8% (n = 300,000). AID 540276; calls by dose curve; tested in HEK293 cells; further: potency means the concentration at half of the fitted maximal effect
Starred values were filed as active, the others as inactive; ! = a repeat was not active; [ ] = dose if it differs, or a comment. On the % scale 0 is the no-effect control and ±100 the full control effect.

O=S(=O)(c1ccc(Cl)cc1)N1CCCc2ccccc21 was read as HCV inhibitor inconclusive, HCMV antiviral -9 and FMDV inh -30%.
`CC1(Cc2ccc3ccccc3n2)C(=O)Nc2ccc(OC(F)(F)F)cc21` (stereo not given) gave HCMV antiviral -98* and FMDV inh -21%.
Screening CCc1ccc(-c2nc(CN3CCCC(C(=O)N4CCN(c5cc(Cl)ccc5C)CC4)C3)c(C)o2)cc1 (stereo not given) returned Lassa entry inh inconclusive, HCMV antiviral -86*, FMDV inh inconclusive and Marburg entry inh inconclusive.
COC(=O)C1=CN(c2ccc(F)cc2)C(N)=C(C#N)C1c1ccc(-c2ccccc2)cc1 (stereo not given) was read as HCMV antiviral -13 and FMDV inh 0%.
`O=C(CCC(=O)c1cccs1)NCc1ccccc1Cl` gave Lassa entry inh 5%, HCV inhibitor 5%, HCMV antiviral 6, FMDV inh 64% and Marburg entry inh 8%.
For Cc1ccsc1/C=C/c1ccc2ccccc2n1 the results were Lassa entry inh 13µM*, HCV inhibitor 14%, HCMV antiviral 6, FMDV inh -27% and Marburg entry inh inconclusive.
Screening CCOc1ccccc1/C=N/NC(=O)c1nnn(-c2nonc2N)c1CN1CCCCCC1 returned HCV inhibitor 4%, HCMV antiviral -23 and FMDV inh -17%.
For COc1ccc(N2CCN(CCN3C(=O)c4ccccc4C3=O)CC2)cc1 the results were HCV inhibitor 12%, HCMV antiviral 11, FMDV inh -8% and Marburg entry inh inconclusive.
`CC(=O)OC[C@H]1O[C@H](C#Cc2ccccc2Cl)C=C[C@H]1OC(C)=O` gave Marburg entry inh -1%[14.2 µM].
`Cc1ccsc1/C=C/c1ccc2cccc(O)c2n1` gave Lassa entry inh inconclusive, HCV inhibitor 13µM*, HCMV antiviral 105, FMDV inh 0% and Marburg entry inh inconclusive.
`O=C(Cc1ccccc1)N1CCN=C1SCc1ccc([N+](=O)[O-])cc1` gave Lassa entry inh -2%, HCV inhibitor -29%, HCMV antiviral 18, FMDV inh inconclusive and Marburg entry inh 3%.
O=C(CCCOc1ccc(Cl)cc1Cl)Nc1ccncc1 was read as Lassa entry inh 2%, HCV inhibitor inconclusive, HCMV antiviral -61* and Marburg entry inh -12%.
O=C(CCn1cnc2onc(-c3ccc(F)cc3)c2c1=O)Nc1ccc(F)c(Cl)c1 was read as Lassa entry inh 22%[46.1 µM], HCMV antiviral -67* and FMDV inh -30%.
`CCOC(=O)c1cnc2ccc(OCC)cc2c1NCCc1ccc(OC)c(OC)c1` gave Lassa entry inh inconclusive, HCMV antiviral -9, FMDV inh 28µM* and Marburg entry inh inconclusive.
For Cn1c(SCC(=O)N2CCCC2)nc2ccccc21 the results were Lassa entry inh 1%[46.1 µM], HCV inhibitor 3%, HCMV antiviral -8, FMDV inh 21% and Marburg entry inh 11%[46.1 µM].
Screening Cc1ccc(-n2c(SCC(=O)O)nc3sc4c(c3c2=O)CCCC4)cc1 returned Lassa entry inh inconclusive, HCV inhibitor -6%, HCMV antiviral 42, FMDV inh -8% and Marburg entry inh 12%[46.1 µM].
For C=C[C@]1(C)C=C2CC[C@H]3[C@@](C)(CCC[C@@]3(C)C(=O)O)[C@@H]2CC1 the results were HCV inhibitor 32% and FMDV inh -14%.
`Cc1ccc2c(c1)C(c1ccccc1)N(C(=O)c1ccccc1F)CC(=O)N2` (stereo not given) gave Lassa entry inh inconclusive, HCMV antiviral 19, FMDV inh 24% and Marburg entry inh -6%[46.1 µM].
For COc1ccc2cc(CNC3CCS(=O)(=O)C3)c(-c3ccc(OC)c(OC)c3)nc2c1 (stereo not given) the results were FMDV inh -15%.
Screening COc1cc(Nc2cc3c(cn2)nc(Cc2ccccc2)n3C)cc(OC)c1OC returned HCMV antiviral 31.
NC(=O)C1CCN(C(=O)/C(=C/c2ccccc2)NC(=O)c2ccccc2)CC1 was read as HCV inhibitor 8%, HCMV antiviral 24 and FMDV inh -13%.
For CCOC(=O)c1c(S(=O)(=O)N(C)C2CCCCC2)c(C)n(C)c1C the results were HCV inhibitor 12%, HCMV antiviral -7 and FMDV inh 68%.
O=C(CN1CCN(C(c2ccccc2)c2ccccc2)CC1)N1N=CCC1c1ccccc1 (stereo not given) was read as Lassa entry inh inconclusive, HCV inhibitor inconclusive, HCMV antiviral -5, FMDV inh -21% and Marburg entry inh 8.9µM*.
COc1cccc(C(=O)N(c2ccc(C)cc2)C2C=CS(=O)(=O)C2)c1 (stereo not given) was read as HCV inhibitor -19%, HCMV antiviral -101* and FMDV inh -9%.
For CC[C@@]1(O)C(=O)OCc2c1cc1n(c2=O)Cc2cc3c(CN(C)C)c(O)ccc3nc2-1 the results were HCV inhibitor inconclusive, HCMV antiviral -97* and FMDV inh -12%.
Screening COc1ccc(NC(=S)NC2CCCCCC2)c(OC)c1 returned Lassa entry inh -2%, HCV inhibitor inconclusive, HCMV antiviral -77*, FMDV inh 0% and Marburg entry inh 21%.
Screening CCCC[n+]1ccn(C2=C([O-])c3ccccc3C(=O)/C2=N\S(=O)(=O)c2ccccc2)c1 returned Lassa entry inh inconclusive, HCV inhibitor 11µM*, HCMV antiviral inconclusive, FMDV inh 22µM* and Marburg entry inh inconclusive.
`O=C(c1ccc(S(=O)(=O)NCC2CCCO2)cc1)N1CCN(c2cccc(Cl)c2)CC1` (stereo not given) gave HCV inhibitor 11µM*, HCMV antiviral -70* and FMDV inh inconclusive.
O=C(C[n+]1ccc(/C=N/O)cc1)N(Cc1ccccc1)Cc1ccccc1 was read as Lassa entry inh -5%, HCV inhibitor 2%, HCMV antiviral -68*, FMDV inh -20% and Marburg entry inh -1%[46.1 µM].
COCC(=O)N1CC(=O)N2[C@@H](CO)[C@H](c3ccc(Br)cc3)[C@@H]2C1 was read as HCMV antiviral 3.
